The list is not random: actives were taken first. Their share in the collection is about 3%.
IP6K1 inh = blocks human inositol hexakisphosphate kinase 1. 140,000 tested, 0.81% active. activity change, % (series mostly up to about 58 µM). Q92551. IP6K1 kinase, ADP-Glo luminescence, 2 h; active compounds read low; in the data active means activity change below about -25%; further: on the % scale 0 is the no-effect control and ±100 the full control effect
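ADP-Glo luminescence measures ADP made by human IP6K1 during a 2 h RT reaction with ATP/IP6 (mix at 1.3 mM/130 uM); top library doses 57.5 and 19.1 uM final.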
SNCA expr inhib = reduces expression of the alpha-synuclein gene; HEK-293 SNCA-luciferase knock-in, luminescence, 24 h; Potency, µM (top dose mostly 57.2 µM), for inactives: top-dose activity change, negative = inhibition, hits mostly inhibitors; 140,000 tested, 0.17% active; AID 1671194;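 further: potency means the concentration at half of the fitted maximal effect; plate controls were DMSO cells for no effect and cell-free wells for full effect; nearly all actives have a fitted effect of over 45% in size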
KDM5B inh = inhibitors of human KDM5B histone demethylase. Potency, µM (titrated, usually from 57.7 µM), most hits filed as inhibitors. 220,000 tested, 2.6% active. Q9UGL1. AID 1347165. KDM5B demethylase, FDH-coupled NADH fluorescence (FDH is formaldehyde dehydrogenase); further: potency means the concentration at half of the fitted maximal effect; 0% is about no effect; nearly all actives have a fitted effect of over 70% in size
Target sequence (Q9UGL1 whole entry, looked up): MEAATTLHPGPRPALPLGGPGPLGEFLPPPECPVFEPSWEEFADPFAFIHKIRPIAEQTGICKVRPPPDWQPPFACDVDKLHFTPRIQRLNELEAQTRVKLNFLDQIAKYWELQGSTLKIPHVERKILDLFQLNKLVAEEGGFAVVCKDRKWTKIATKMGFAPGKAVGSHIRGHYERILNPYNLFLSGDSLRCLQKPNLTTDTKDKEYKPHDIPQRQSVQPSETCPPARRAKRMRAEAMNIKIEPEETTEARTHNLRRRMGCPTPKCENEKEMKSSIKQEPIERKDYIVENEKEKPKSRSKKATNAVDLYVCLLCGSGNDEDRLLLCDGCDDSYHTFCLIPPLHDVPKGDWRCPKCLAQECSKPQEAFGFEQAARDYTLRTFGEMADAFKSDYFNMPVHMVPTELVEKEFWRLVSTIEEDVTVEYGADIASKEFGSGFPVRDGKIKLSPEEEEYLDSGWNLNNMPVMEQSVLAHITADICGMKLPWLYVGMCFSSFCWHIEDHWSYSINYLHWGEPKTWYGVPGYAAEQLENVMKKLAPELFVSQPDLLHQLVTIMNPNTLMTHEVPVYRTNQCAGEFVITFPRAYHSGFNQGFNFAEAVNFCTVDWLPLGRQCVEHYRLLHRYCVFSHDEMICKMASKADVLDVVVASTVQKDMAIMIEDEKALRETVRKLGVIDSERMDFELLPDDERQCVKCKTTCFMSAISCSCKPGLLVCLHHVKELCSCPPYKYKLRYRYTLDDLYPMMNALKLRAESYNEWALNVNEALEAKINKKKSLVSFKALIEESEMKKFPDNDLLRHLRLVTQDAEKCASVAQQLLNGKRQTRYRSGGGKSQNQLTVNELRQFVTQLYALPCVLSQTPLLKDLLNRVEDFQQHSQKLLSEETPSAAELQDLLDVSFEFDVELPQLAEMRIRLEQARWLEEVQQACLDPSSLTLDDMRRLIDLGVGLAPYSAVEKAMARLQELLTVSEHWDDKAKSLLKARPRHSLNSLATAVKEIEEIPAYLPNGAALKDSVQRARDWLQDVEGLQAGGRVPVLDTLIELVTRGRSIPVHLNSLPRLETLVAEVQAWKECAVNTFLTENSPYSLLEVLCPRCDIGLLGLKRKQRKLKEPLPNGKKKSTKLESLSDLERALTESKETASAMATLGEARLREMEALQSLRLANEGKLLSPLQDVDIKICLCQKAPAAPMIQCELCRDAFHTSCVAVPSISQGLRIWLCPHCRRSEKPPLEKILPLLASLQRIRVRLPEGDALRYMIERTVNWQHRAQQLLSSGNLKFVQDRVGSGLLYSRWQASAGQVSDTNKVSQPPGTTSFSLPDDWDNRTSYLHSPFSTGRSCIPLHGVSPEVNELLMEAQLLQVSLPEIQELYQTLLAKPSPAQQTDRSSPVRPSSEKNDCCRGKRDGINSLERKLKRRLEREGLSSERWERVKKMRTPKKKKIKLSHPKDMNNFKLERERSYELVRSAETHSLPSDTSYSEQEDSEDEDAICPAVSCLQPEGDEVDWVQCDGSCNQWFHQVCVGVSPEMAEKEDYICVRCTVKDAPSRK
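Coupled FDH/NAD⁺ fluorescence readout. KDM5BΔAP 200 nM final; compound titration, 10 min RT preincubation; substrate mix 12.5 µM H3K4me3, 25 µM 2-OG, 50 µM Fe(II), 100 µM ascorbate, 0.25 mM NAD⁺, 0.25 U/mL FDH; ΔRFU over 30 min.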
HEK293 viab = reduces viability of HEK-293 SNCA reporter cells. HEK-293-SNCA-luc viability, GF-AFC fluorescence, 24 h. Potency, µM (doses to about 57.1 µM), inactives show at the top dose activity change, negative = cytotoxicity, usual class: cytotoxic. 150,000 tested, 0.12% active. AID 1671193;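 further: potency means the concentration at half of the fitted maximal effect; 0% = DMSO-treated cells and -100% = medium-only wells without cells; nearly all actives have a fitted effect of over 30% in size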
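HEK-293-SNCA-luc cells (1500/well) plated 24 h, then exposed 24 h to a dilution series; GF-AFC added 30 min at 37C, fluorescence 405/540 nm; normalised to medium-only and DMSO wells, Hill fit.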
An asterisk follows results filed as active; i = inactive; u = inconclusive; x = not tested or not shown; ! = a repeat was not active; [ ] = remark or other dose. Unless noted, the call rests on the fitted dose curve; in most records, active means well fitted curve in the direction sought with a large enough effect; inconclusive means small, poorly fitted or top-dose-only effect, or another doubt; inactive means no such curve, though single readings can be large; an effect the other way counts as inactive or inconclusive.

SMILES	IP6K1 inh	SNCA expr inhib	KDM5B inh	HEK293 viab
COc1ccc(NC(=O)c2cc3n(n2)CC(c2ccc4c(c2)OCO4)OC3)cc1OC (stereo not given)	5	1%	i	-4%
CN(C)c1ccc(-c2nnnn2[C@H]2CO[C@H]3[C@@H]2OC[C@H]3OCc2ccccc2)cc1	-1	4%[87.6 µM]	32µM*	3%[87.6 µM]
N#Cc1ccc(C(=O)/C=C/c2ccc3c(c2)OCCO3)cc1	x	x	i	x
Clc1cccc(Nc2nc(-c3ccncc3)nc3ccccc23)c1	x	x	i	x
CC1(COCC2CC2)COc2ccc(C(=O)Nc3ccc(Cl)cc3)cc2N1 (stereo not given)	4	19%[87.6 µM]	u	-26%[87.6 µM]
N#Cc1ccc(CN2CCn3c(nn(-c4cccc(Cl)c4)c3=O)C2)cc1	9	7%	u	-6%
Cc1ccc(-c2c(C(=O)NCCc3ccccc3)nc3sccn23)cc1	8	19%	x	-30%
c1ccc(CCCN2CC[C@H](c3nnc(-c4ccccc4)o3)C2)cc1	25	-14%[87.6 µM]	32µM*	-14%[87.6 µM]
Cc1noc2c(NCC3CCOCC3)cc(-c3ccc(F)cc3)nc12	-16	u	u	-2%[87.6 µM]
COc1ccccc1-c1cc2c(nc1-c1ccccc1)nc(C(=O)NCCN(C)C)n2C	6	8%[87.6 µM]	32µM*	-16%[87.6 µM]
CC(C)Cc1ccc(C(C)NC(=O)CCNC(=O)C(C)(C)C)cc1 (stereo not given)	x	x	i	x
Fc1ccc(-c2cc3c(cn2)CN(Cc2ccncc2)CCN3)cc1Cl	0	u	35µM*	-15%[87.6 µM]
CN(C)Cc1ccc(-c2cc3c(ccn3Cc3ccncc3)c(N3CCOCC3)n2)cc1	-12	-9%[87.6 µM]	40µM*	-22%[87.6 µM]
Cc1noc(C)c1[S+](=O)([O-])NC1CCN(Cc2cccc(-c3cccs3)c2)CC1	-6	3%	x	5%[12.5 µM]
CCc1noc(-c2ccn3c(CNC(=O)CCCc4ccccc4)nnc3c2)n1	37	-6%	7.1µM*	10%
COCCNc1ncccc1-c1noc([C@@H]2CCCN2C2CCOCC2)n1	14	0%[87.6 µM]	40µM*	-12%[87.6 µM]
O=C(O)C1Cc2nc[nH]c2CN1C(=O)CCc1cn2ccccc2n1 (stereo not given)	27	-24%	11µM*	-2%
c1cc(-c2cc(-c3ccncc3)c3cncn3c2)c2[nH]ccc2c1	-6	u	i	-1%[87.6 µM]
CCC(=O)Nc1cc(C(=O)NCC(C)C)c2ccc(C)nc2c1	9	1%	22µM*	2%
CCCCS(=O)(=O)c1oc(-c2ccc(F)cc2)nc1S(=O)(=O)c1ccccc1	-13	u	u	14µM*
CN(CC(=O)N1CCc2c(c(-c3nncn3CC3CC3)nn2C)C1)S(=O)(=O)c1cnc[nH]1	-16	-22%	22µM*	-4%
CCC(C(=O)NCc1nnc2c(-c3nc(C4CC4)no3)cccn12)c1ccccc1 (stereo not given)	3	1%	32µM*	1%
Cc1nn(-c2ccccc2)c2c1C(C1CC1)N(CC1CN(C(=O)N(C)C)C1)C2=O (stereo not given)	3	x	x	x
COc1ccc(-c2cc(C[C@@H]3CC[C@H](O)[C@@H](CNCc4cccc(Cl)c4)O3)no2)cc1	-1	5%	i	-4%
COc1ccc(-c2cc3c(=O)n(CCNC(=O)c4cccc(OC)c4OC)ccn3n2)cc1	-5	-3%	25µM*	-20%
SMILES	IP6K1 inh	SNCA expr inhib	KDM5B inh	HEK293 viab
COc1ccc(-c2noc([C@@H]3CCCN3C(=O)Cc3ccccc3Cl)n2)cc1OC	0	-10%	28µM*	-18%
O=C(CCC(=O)c1ccc(F)cc1)Nc1ccccc1-c1ccccc1	x	x	i	x
O=C(NCc1ccc(Cl)nc1)c1ccc2cncn2c1	11	-26%[87.6 µM]	35µM*	4%[87.6 µM]
Cc1ccc(F)cc1S(=O)(=O)N[C@@H]1CCN(Cc2ccc(OC(C)C)cc2)C1	-1	x	x	9.5µM*
Cc1nn(C(C)C)c(C)c1N	x	x	i	x
O=C1CO[C@H]2CN(c3nccc(C(F)(F)F)n3)C[C@H]2N1Cc1ccc(F)cc1	-3	24%[87.6 µM]	i	-2%[87.6 µM]
CC(C)NC(=O)c1nc(C(C)(C)C)c2cnccn12	-10	-42%[87.6 µM]	126µM*	-7%[87.6 µM]
CC(C)(C)NS(=O)(=O)c1ccccc1-c1nc(N)nc2c1CCC2	3	6%	22µM*	8%
CN(CC(=O)N1CCc2nc3cc(-c4ccccc4)[nH]n3c(=O)c2C1)S(=O)(=O)c1cccs1	0	-30%	u	0%
COc1ccc(-c2cc3c(nc2OC)nc(CC2CC2)n3C)cc1	8	82%[87.6 µM]	35µM*	-11%[87.6 µM]
O=C(NCC(F)F)c1cc(-c2cccc(C(F)(F)F)c2)c2cccn2n1	-6	-26%	x	-3%
CCN(Cc1ccncc1)C(=O)c1cc(-c2cnc(C)nc2)nc2c(C)cccc12	-3	1%	u	-17%
O=C(Nc1ccc(F)cc1)c1ccc2cc[nH]c2n1	6	-34%[87.6 µM]	112µM*	u
CC(C)c1noc(-c2cccn3c(CNC(=O)c4ccccc4Cl)nnc23)n1	-2	-13%	10µM*	4%
C[C@@]1(C(=O)Nc2ccc(F)nc2)CCCN1c1nc(Nc2cc(C3CC3)[nH]n2)c2cccn2n1	-2	-13%	x	1.9µM*!
Cc1cc(C(=O)O)ccc1NS(=O)(=O)c1ccc(S(=O)(=O)N2CCCCC2)cc1	x	x	i	x
COC1CCCN(c2ccc(C(=O)NCCCn3ccnc3C(C)C)cn2)C1 (stereo not given)	3	7%	u	-8%
O=C1[C@@H]2C[C@@H](CN2Cc2cnc3ccccc3c2)Oc2ccccc2N1CC1CC1	-9	-26%[87.6 µM]	45µM*	u
CCCOc1ccc(OCCn2cnc3c2c(=O)n(C)c(=O)n3C)cc1	x	x	i	x
COCCn1c(N2CCN(CCO)CC2)nc2c1c(=O)[nH]c(=O)n2C	x	x	i	x
CCOc1cccc(-c2nc(C(=O)NCc3ccc4c(c3)OCO4)cs2)c1	-7	-2%	25µM*	-1%
Cc1cc(CNC(=O)c2cc(-c3ccco3)nc3c(Cl)cccc23)no1	-6	5%	28µM*	-11%
COc1ccc(CN2C[C@@H](F)[C@@H](OCc3nc4ccccc4n3C)C2)cn1	3	-12%[87.6 µM]	i	-11%[87.6 µM]
CC(NC(=O)Cc1c(F)cccc1Cl)C(=O)N1CCN(c2ccccn2)CC1 (stereo not given)	-1	5%	u	-13%
COc1ncccc1-c1nccc2c(=O)cc(N(C)C)oc12	-5	24%[87.6 µM]	35µM*	6%[87.6 µM]
CNC(=O)c1cccc(-c2cnc(Nc3ccc(N4CCOCC4)cc3)c3c2CCO3)c1	-19	96%[87.6 µM]	u	-23%[87.6 µM]
COc1ccc(C(=O)N2CCC[C@H]2c2nc(-c3ccc(OC)c(OC)c3)no2)cc1OC	-2	31%	i	-5%
O=C(c1ccc2nc[nH]c2c1)N1CCC(Oc2ccccc2-c2nc(C3CC3)no2)C1 (stereo not given)	-10	27%	x	6%
O=C1CCNc2cc3c(cc2CN1Cc1ccccc1)OCO3	13	x	x	x

High-throughput results as filed in PubChem.
